The text below walks through data of PubChem BioAssay AID602193 (The Scripps Research Institute Molecular Screening Center, 2012).

Among all 1,600 compounds or so, about 410 (26%) were called active. Only a selection was taken, and actives are over-represented in it overall. Unmarked numbers belong to inactive results.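 The calls were made as follows: active = mean inhibition over triplicates above the low-control well mean plus 3 SD, set per campaign (cut at about 13% in these data); inactive = the rest.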

The experiment in a line: nonselective cAMP signaling inhibitors, parental cells, counter-screen for MC4R biased antagonist project, cell-based, TR-FRET, U2OS, forskolin, triplicate (AID 602193).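 Also: signal is single emission at 671 nm which falls as cellular cAMP rises; 0% = forskolin-stimulated wells and 100% = buffer without forskolin.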 The conditions noted are these: LANCE TR-FRET, at 6.5 µM, stronger effect = higher value. On the technique in general: Counterscreens check selectivity or assay interference.
`Cc1cccc(N2C(=O)NC(=O)/C(=C\c3cnn(-c4ccccc4)c3)C2=O)c1`: the inhibition (as a rule, the relative decrease from the control value, in per cent) was 14.2% (active).

Turning to `COc1cccc(N2C(=O)NC(=O)/C(=C\c3ccc([N+](=O)[O-])s3)C2=O)c1`, the inhibition was 0.64%.
